Data taken from PubChem BioAssay AID1851 (National Center for Advancing Translational Sciences (NCATS), 2009).
Among all 16,000 compounds or so, about 5,700 (36%) were called active. About 24% were inconclusive and are not listed. This is one part of the list. Unmarked numbers belong to inactive results. The call rests on the fitted dose curve; in most records, active means well fitted curve in the direction sought with a large enough effect; inconclusive means small, poorly fitted or top-dose-only effect, or effect the other way; inactive means no such curve, though single readings can be large or run the other way.

target: Cytochrome P450 1A2 (Homo sapiens) (UniProt P05177); assay: Cytochrome panel assay with activity outcomes; conditions: recombinant CYP, pro-luciferin dealkylation, luminescence, p450-cyp1a2; series mostly up to 57.1 µM
On the % scale 0 is the no-effect control and ±100 the full control effect.

Chain of Cytochrome P450 1A2 (Homo sapiens) (P05177 whole entry, looked up): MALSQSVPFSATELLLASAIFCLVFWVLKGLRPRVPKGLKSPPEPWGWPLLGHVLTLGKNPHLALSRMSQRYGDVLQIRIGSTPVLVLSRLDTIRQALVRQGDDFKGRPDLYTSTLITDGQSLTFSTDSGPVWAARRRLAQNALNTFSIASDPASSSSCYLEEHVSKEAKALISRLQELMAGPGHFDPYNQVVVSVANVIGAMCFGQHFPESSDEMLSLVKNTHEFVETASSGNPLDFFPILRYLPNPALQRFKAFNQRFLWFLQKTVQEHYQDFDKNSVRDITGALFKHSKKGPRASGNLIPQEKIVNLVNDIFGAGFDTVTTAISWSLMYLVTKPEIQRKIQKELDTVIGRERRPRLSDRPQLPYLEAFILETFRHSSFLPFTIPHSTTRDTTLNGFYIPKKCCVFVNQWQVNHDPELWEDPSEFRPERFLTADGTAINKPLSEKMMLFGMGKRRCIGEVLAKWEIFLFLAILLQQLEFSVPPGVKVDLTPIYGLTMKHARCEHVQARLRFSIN

| SMILES | AC50 | activity, negative = inhibition |
| --- | --- | --- |
| COc1ccc2cc3cc(C(=O)Nc4ccc5c(c4)OCO5)oc3nc2c1 | 0.501 µM (active) | – |
| CNC(=O)c1c(I)c(C(=O)NCC(=O)Nc2c(I)c(C(=O)O)c(I)c(C(=O)NCCO)c2I)c(I)c(N(C)C(C)=O)c1I | inactive | – |
| CS(=O)(=O)N1CCC2(CCN(C(=O)Nc3cccc(C#N)c3)CC2)CC1 | inactive | – |
| O=C(CCOc1ccccc1)Nc1ccccc1 | 8.91 µM (active) | – |
| Cc1ccc(NC(=S)Nc2ccc(Br)cc2)cc1 | 3.55 µM (active) | – |
| COc1ccc(-n2c(=O)c(-c3cn(C)c4ccccc34)nc3cncnc32)cc1 | 0.316 µM (active) | – |
| Cc1cccc(C)c1NC(=O)/C(C#N)=C/c1cccs1 | 12.6 µM (active) | – |
| CC1(C)O[C@H]2[C@@H](c3[nH]nc4c(=O)[nH]c(=O)[nH]c34)OC[C@H]2O1 | – | -11.5% [at 11.4 µM] |
| O=C(O)C1(C(=O)O)CCN(S(=O)(=O)c2ccccc2)CC1 | – | 13.9% [at 2.29 µM] |
| COc1ccc(NC(=O)c2cc(-c3cccnc3)nc3ccc(C)cc23)cc1OC | inactive | – |
| Clc1cccc(Nc2nnc(-c3ccccc3)c3ccccc23)c1 | 1.26 µM (active) | – |
| CN(C)c1ccc(-c2cc(Nc3ccc(F)cc3)ncn2)cc1 | 0.398 µM (active) | – |
| C[C@@H]1O[C@H](O[C@@H]2[C@@H](Oc3cc(O)c4c(c3)O[C@H](c3ccc(O)cc3)CC4=O)O[C@@H](CO)[C@@H](O)[C@H]2O)[C@@H](O)[C@H](O)[C@@H]1O | inactive | – |
| NS(=O)(=O)c1cc(Cl)c(Cl)c(S(N)(=O)=O)c1 | – | -15.8% [at 25.6 µM] |
| CCCCS(=O)(=O)NC1=NCN(Cc2ccco2)CN1 | inactive | – |
| Cn1cccc1C(=O)C(=O)Nc1cccc(Cl)c1Cl | 17.8 µM (active) | – |
| CC(=O)N(C[C@@H](O)CO)c1c(I)c(C(=O)NC[C@@H](O)CO)c(I)c(C(=O)NC[C@@H](O)CO)c1I | inactive | – |
| Cc1ccc(Nc2nc(-c3c(C)nc4ncccn34)cs2)cc1 | 3.16 µM (active) | – |
| CC1Cc2ccccc2N1Cc1nc2cc(C(F)(F)F)ccc2c(=O)[nH]1 (centres undefined) | 3.55 µM (active) | – |
| CN(C/C=C\c1ccccc1)Cc1cccc2ccccc12 | 2 µM (active) | – |
| O=c1cnc2cnc(Nc3ccccc3)nc2n1Cc1cccs1 | 1 µM (active) | – |
| CCN(CC)C(=O)CSc1nc2ccc(NC(=O)CSc3nnc(COc4ccccc4C)n3C)cc2s1 | inactive | – |
| Cc1cc(Cl)ccc1OC(C)C(=O)Nc1ccc(S(=O)(=O)Nc2cnc3ccccc3n2)cc1 (centres undefined) | inactive | – |

| SMILES | AC50 | activity, negative = inhibition |
| --- | --- | --- |
| CCCCNC(=O)C1CC(=O)N(c2ccc(OC)cc2)C1c1ccc(OC)cc1 (centres undefined) | inactive | – |
| CC(C)(C)NC[C@H](O)COc1cccc2c1CCCC2=O | inactive | – |
| CN(C)Cc1cc(Cl)c(O)c(CN(C)C)c1 | – | -10.7% [at 11.4 µM] |
| CS(=O)(=O)Nc1cccc(-c2cncnc2NCc2cccnc2)c1 | 15.8 µM (active) | – |
| COC(=O)C1=C(C)NC2=C(C(=O)CCC2)C1c1cn(Cc2ccc(Cl)cc2Cl)nc1-c1ccccc1 (centres undefined) | inactive | – |
| CC(C)(C)c1cc(/C=C(\C#N)C(N)=S)cc(C(C)(C)C)c1O | 12.6 µM (active) | – |
| CC1CCN(c2ccccc2NC(=S)NC(=O)c2cccs2)CC1 | 7.08 µM (active) | – |
| CC(=O)OCC(=O)[C@@]1(O)CC[C@@H]2[C@H]3CCC4=CC(=O)CC[C@]4(C)[C@]3(F)[C@@H](O)C[C@@]21C | inactive | – |
| CCOC(=O)C1=C(C)C(c2ccccc2OC)NC(=S)N1 (centres undefined) | inactive | – |
| CCCCCCCCCCCC1=C(O)C(=O)C=C(O)C1=O | inactive | – |
| CCn1c(N)nc2ccccc21 | 25.1 µM (active) | – |
| C[C@@]12CCC(=O)C=C1CC[C@@H]1[C@@H]2[C@H](O)C[C@]2(C)[C@@H]1CC[C@]2(O)C(=O)CO | – | -6.61% [at 25.6 µM] |
| Cc1cc(=O)oc(C)c1C(=O)NCc1ccccn1 | 12.6 µM (active) | – |
| C=C[C@]1(C)C[C@H](OC(=O)CO)[C@]2(C)C3C(=O)CC[C@]3(CC[C@H]2C)[C@H](C)[C@H]1O (some centres undefined) | – | -21% [at 2.29 µM] |
| O=C(c1csnn1)N1CCC[C@@]2(CCN(Cc3nccs3)C2)C1 | inactive | – |
| O=C(NCc1cn(-c2ccccc2)nc1-c1ccccc1)c1cc([N+](=O)[O-])cc([N+](=O)[O-])c1 | inactive | – |
| Cc1ccccc1C(=O)Oc1ccc(Br)cc1C(=S)N1CCCC1 | inactive | – |
| NCCc1nc(-c2nc(C(=O)O)cs2)cs1 | – | -15.8% [at 11.4 µM] |
| COc1ccccc1NS(=O)(=O)c1cccc(C(=O)OCC(=O)Nc2cc(C)on2)c1 | 14.1 µM (active) | – |
| O=C(CSc1nnc2c3ccccc3c3ccccc3c2n1)Nc1ccccc1 | 1.12 µM (active) | – |
| COCCn1c(=O)c(-c2cccs2)nc2cncnc21 | 3.16 µM (active) | – |
| CC1(C)C(=O)NC2=C1C(=O)C(=O)c1ccccc12 | 3.16 µM (active) | – |
| Fc1ccc(-c2ccnc3nc(N4CCOCC4)nn23)cc1 | 10 µM (active) | – |

| SMILES | AC50 | activity, negative = inhibition |
| --- | --- | --- |
| CC1=CC(=O)c2ccccc2C1=O | 0.158 µM (active) | – |
| CN(C)c1ccc(-c2nccc(NCc3ccccc3)n2)cc1 | 1.26 µM (active) | – |
| COc1cccc(-c2nccc(NCc3cccs3)n2)c1 | 0.2 µM (active) | – |
| CC(C)N1CCN(c2ccc(OC[C@@H]3CO[C@@](Cn4cncn4)(c4ccc(Cl)cc4Cl)O3)cc2)CC1 | – | -3.45% [at 25.6 µM] |
| C[C@@H](C(=O)Nc1ccc2ccccc2c1)[C@@H]1C[C@@]1(C)[C@@H](NC(=O)Oc1ccc(F)cc1)c1ccccc1 | inactive | – |
| C=CCn1c(SCC(=O)N2CCc3ccccc3C2)nc2ccccc2c1=O | 8.91 µM (active) | – |
| O=C(Nc1ccc2c(c1)OCCO2)c1cccc2nc3ccccc3nc12 | 2 µM (active) | – |
| C[C@@H]1CCCN(CP(=O)(c2ccccc2)c2ccccc2)C1 | – | -3.49% [at 11.4 µM] |
| Oc1c(CN2CCOCC2)ccc(CN2CCOCC2)c1O | – | -11.9% [at 2.29 µM] |
| CN(C)c1ccnc(-c2cccc(NS(C)(=O)=O)c2)n1 | 1.58 µM (active) | – |
| CCOc1ccccc1-n1nnnc1SCC(=O)Nc1cc(C)on1 | – | -7% [at 11.4 µM] |
| CC12CCC(C(=O)O)(C/C1=N\O)C2(C)C (centres undefined) | inactive | – |
| Cc1noc(C)c1C(=O)N1CCC2(CC1)CN(c1ncccn1)C2 | inactive | – |
| NCC(=O)Nc1ccccc1 | 2.51 µM (active) | – |
| COc1ccc(-c2cc(C(F)(F)F)nc(N3CCN(C)CC3)n2)cc1OC | 2.82 µM (active) | – |
| CN=C(NC#N)NCCSC[C@H]1N=CN=C1C | inactive | – |
| Nc1ccccc1S(N)(=O)=O | inactive | – |
| Cc1ncc(CSC(=N)N)n1Cc1ccccc1 | – | -2.06% [at 11.4 µM] |
| COc1cccc(Cn2c(=O)cnc3cnc(OCc4ccccc4)nc32)c1 | 12.6 µM (active) | – |
| O=C(O)Cn1c(-c2ccccc2)nc2ccccc21 | inactive | – |
| CCN1C(=O)/C(=C2\SC(=S)N(CCCOC)C2=O)c2ccccc21 | 1.58 µM (active) | – |
| CCCCn1nnnc1SCC(=O)N1CCCC1 | inactive | – |
| COc1ccc(NC(=O)N2CCCC3(CCN(C(=O)c4cc(C(F)(F)F)cc(C(F)(F)F)c4)CC3)C2)cc1 | inactive | – |

| SMILES | AC50 | activity, negative = inhibition |
| --- | --- | --- |
| COc1ccc(NC(=O)N2CC[C@@]3(CCCN(C(=O)c4csnn4)C3)C2)cc1 | inactive | – |
| CCCCC#Cc1ccccc1CC(=O)Nc1ccccc1 | 2.51 µM (active) | – |
| Cc1nc2cncnc2n(Cc2ccc(F)cc2)c1=O | 10 µM (active) | – |
| Cc1noc(C)c1-c1cncnc1N1CCN(C)CC1 | inactive | – |
| Cc1sc(=NC(=O)c2ccco2)n(C)c1-c1ccc(F)cc1 | 8.91 µM (active) | – |
| CCSc1nnc(NC(=O)Cc2ccc(OC)c(OC)c2)s1 | inactive | – |
| O=S(=O)(/N=C(\Sc1ccccc1)c1ccccc1)c1ccc(Cl)cc1 | 8.91 µM (active) | – |
| Cn1c(=O)c2[nH]c([C@@H]3CC(=O)C[C@H](c4nc5c([nH]4)c(=O)n(C)c(=O)n5C)N3)nc2n(C)c1=O | – | -18.2% [at 2.29 µM] |
| Nc1c(N=Nc2cccc(Cl)c2)c(=O)[nH]n1-c1ccccc1 | 2 µM (active) | – |
| O=C(O)CSc1sc(=S)sc1SCC(=O)O | 12.6 µM (active) | – |
| COc1ccc(CNc2ncncc2-c2ccccc2C)c(OC)c1 | 10 µM (active) | – |
| CO/N=C\[C@@H](OC)[C@H](C)/C=C\CC(=O)OC | – | -3.46% [at 11.4 µM] |
| O=S(=O)(NCCCCCCc1ccccc1)c1cccc2c(Cl)cccc12 | 15.8 µM (active) | – |
| C=CC[C@@H]1C=C[C@@H](O/N=C(/C)CCC(=O)OC[C@@H]2O[C@H](C#Cc3ccccc3)C=C[C@@H]2Oc2ccc(C)cc2)[C@@H](CO)O1 | – | 4% [at 11.4 µM] |
| Clc1ccc(-c2noc(CN3CCCCC3)n2)cc1 | 0.631 µM (active) | – |
| COC(=O)C1=C(C)[C@@H](O)[C@@H](C)[C@H](c2c(OC)c(OC)c(C)c(OC)c2OC)O1 | – | -10.1% [at 11.4 µM] |
| CCc1cc2c(nc1CC)CCN(CC/C(C)=N/O[C@@H](C)CN1CCCc3nc(C)c(C)cc31)C2 | – | 5.54% [at 11.4 µM] |
| CN(Cc1ccco1)c1nc(-c2ccccc2C(F)(F)F)nc2ccccc12 | 2 µM (active) | – |
| CC1(C)CC(=O)c2cnc(N)nc2C1 | inactive | – |
| COc1cccc(-c2nc(NC3CCNCC3)c3ccccc3n2)c1 | 12.6 µM (active) | – |
